# Test results from ChEMBL document CHEMBL2218924, “A broad activity screen in support of a chemogenomic map for kinase signalling research and drug discovery” (Biochem J, 2013).
# Legend:
# [1] = molecular target: Death-associated protein kinase 1 (Homo sapiens) (UniProt P53355); conditions: at 10 µM
# [2] = molecular target: Death-associated protein kinase 2 (Homo sapiens) (UniProt Q9UIK4); conditions: at 1 µM
# [3] = molecular target: Death-associated protein kinase 2 (Homo sapiens) (UniProt Q9UIK4); conditions: at 10 µM
# [4] = molecular target: T1, Serine/threonine-protein kinase DCLK2 (Homo sapiens) (UniProt Q8N568); conditions: at 1 µM
# T1 sequence (whole entry): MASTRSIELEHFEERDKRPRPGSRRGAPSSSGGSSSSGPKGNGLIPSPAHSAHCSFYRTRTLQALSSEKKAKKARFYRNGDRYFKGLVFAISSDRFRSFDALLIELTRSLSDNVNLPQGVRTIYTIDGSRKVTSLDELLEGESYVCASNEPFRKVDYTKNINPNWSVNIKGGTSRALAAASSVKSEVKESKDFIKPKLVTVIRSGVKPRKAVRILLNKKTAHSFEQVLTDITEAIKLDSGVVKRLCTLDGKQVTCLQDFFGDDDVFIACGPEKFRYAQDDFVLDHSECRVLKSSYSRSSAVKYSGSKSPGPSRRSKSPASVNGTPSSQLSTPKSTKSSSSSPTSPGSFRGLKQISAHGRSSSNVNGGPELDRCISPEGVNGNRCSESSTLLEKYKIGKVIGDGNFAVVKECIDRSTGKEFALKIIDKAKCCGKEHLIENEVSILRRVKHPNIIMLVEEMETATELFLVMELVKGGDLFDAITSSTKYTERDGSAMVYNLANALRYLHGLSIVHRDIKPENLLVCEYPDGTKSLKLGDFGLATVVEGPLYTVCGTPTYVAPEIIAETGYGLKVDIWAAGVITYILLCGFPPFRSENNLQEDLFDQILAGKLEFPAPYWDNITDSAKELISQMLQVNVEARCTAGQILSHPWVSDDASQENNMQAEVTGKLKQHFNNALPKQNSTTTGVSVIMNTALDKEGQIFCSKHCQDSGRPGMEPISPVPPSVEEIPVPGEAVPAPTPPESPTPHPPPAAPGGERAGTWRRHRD
# [5] = molecular target: T1, Serine/threonine-protein kinase DCLK2 (Homo sapiens); conditions: at 10 µM
# [6] = molecular target: T2, Discoidin domain-containing receptor 2 (Homo sapiens) (UniProt Q16832); conditions: at 1 µM
# T2 sequence (whole entry): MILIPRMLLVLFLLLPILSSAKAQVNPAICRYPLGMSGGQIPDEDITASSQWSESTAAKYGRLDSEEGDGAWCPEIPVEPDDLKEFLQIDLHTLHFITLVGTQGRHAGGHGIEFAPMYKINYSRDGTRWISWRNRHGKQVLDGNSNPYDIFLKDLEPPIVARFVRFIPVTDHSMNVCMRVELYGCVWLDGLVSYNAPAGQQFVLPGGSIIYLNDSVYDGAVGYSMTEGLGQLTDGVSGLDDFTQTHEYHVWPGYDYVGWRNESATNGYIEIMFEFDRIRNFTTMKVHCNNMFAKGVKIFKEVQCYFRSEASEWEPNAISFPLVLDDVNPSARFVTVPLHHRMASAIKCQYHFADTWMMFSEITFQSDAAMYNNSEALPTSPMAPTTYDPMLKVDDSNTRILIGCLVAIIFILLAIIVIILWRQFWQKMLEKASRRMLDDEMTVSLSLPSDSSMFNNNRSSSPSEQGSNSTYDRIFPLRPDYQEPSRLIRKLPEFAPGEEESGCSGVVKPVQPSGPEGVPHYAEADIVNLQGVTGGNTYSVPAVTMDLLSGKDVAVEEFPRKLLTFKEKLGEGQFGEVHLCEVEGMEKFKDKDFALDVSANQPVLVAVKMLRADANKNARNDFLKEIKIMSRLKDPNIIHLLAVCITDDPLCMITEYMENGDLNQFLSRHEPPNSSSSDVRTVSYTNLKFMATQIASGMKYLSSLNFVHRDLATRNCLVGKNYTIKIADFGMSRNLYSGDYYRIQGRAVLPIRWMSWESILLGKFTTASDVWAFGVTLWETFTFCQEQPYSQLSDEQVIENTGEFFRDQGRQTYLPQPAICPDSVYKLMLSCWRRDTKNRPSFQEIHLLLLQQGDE
# [7] = molecular target: T2, Discoidin domain-containing receptor 2 (Homo sapiens); conditions: at 10 µM
# [8] = molecular target: T3, Myotonin-protein kinase (Homo sapiens) (UniProt Q09013); conditions: at 10 µM
# T3 sequence (whole entry): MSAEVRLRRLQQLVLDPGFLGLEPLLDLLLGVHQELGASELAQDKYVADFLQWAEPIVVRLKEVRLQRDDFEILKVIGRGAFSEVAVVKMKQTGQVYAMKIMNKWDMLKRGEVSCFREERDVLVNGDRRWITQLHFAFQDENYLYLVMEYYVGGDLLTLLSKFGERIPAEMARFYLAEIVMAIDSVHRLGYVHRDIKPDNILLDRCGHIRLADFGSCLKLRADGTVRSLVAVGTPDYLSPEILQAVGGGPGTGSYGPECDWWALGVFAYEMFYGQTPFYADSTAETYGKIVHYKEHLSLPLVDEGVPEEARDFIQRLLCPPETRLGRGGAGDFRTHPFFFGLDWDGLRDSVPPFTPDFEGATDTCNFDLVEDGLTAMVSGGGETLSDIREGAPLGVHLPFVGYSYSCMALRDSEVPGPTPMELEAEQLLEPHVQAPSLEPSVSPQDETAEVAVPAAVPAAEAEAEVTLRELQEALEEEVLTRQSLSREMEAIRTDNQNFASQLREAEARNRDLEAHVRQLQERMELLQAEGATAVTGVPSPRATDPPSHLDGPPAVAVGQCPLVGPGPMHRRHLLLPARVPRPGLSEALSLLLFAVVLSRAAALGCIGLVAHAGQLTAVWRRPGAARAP
# [9] = molecular target: T4, Serine/threonine-protein kinase 17A (Homo sapiens) (UniProt Q9UEE5); conditions: at 1 µM
# T4 sequence (whole entry): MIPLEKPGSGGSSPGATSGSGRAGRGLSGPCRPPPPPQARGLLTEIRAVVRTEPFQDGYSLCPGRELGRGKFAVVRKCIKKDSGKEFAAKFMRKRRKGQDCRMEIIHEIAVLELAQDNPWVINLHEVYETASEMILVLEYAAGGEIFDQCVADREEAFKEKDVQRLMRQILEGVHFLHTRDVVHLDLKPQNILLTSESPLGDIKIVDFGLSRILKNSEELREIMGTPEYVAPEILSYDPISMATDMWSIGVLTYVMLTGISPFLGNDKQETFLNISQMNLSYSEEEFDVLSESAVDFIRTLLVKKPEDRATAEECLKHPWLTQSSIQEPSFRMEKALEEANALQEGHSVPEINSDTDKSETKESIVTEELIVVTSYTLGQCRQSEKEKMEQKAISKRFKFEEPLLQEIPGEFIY
# [10] = molecular target: T5, Dual specificity tyrosine-phosphorylation-regulated kinase 2 (Homo sapiens) (UniProt Q92630); conditions: at 1 µM
# T5 sequence (whole entry): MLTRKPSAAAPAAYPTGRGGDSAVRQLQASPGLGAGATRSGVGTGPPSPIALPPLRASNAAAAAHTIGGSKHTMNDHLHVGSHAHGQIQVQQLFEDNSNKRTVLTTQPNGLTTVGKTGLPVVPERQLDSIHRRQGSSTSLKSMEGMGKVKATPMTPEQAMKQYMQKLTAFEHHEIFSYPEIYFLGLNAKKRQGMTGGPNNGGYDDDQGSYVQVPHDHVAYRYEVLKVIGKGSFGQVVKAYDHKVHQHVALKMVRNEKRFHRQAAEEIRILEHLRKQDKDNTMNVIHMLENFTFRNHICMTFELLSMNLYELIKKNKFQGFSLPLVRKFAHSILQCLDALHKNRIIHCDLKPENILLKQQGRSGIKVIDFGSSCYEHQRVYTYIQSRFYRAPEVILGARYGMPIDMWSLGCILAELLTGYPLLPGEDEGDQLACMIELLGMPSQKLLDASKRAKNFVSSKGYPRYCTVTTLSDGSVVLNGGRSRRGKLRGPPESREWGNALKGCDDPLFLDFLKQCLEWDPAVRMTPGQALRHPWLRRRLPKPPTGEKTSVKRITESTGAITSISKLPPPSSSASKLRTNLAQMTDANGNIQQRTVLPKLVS
# [11] = molecular target: T5, Dual specificity tyrosine-phosphorylation-regulated kinase 2 (Homo sapiens); conditions: at 10 µM
# [12] = molecular target: T6, Ephrin type-A receptor 1 (Homo sapiens) (UniProt P21709); conditions: at 1 µM
# T6 sequence (whole entry): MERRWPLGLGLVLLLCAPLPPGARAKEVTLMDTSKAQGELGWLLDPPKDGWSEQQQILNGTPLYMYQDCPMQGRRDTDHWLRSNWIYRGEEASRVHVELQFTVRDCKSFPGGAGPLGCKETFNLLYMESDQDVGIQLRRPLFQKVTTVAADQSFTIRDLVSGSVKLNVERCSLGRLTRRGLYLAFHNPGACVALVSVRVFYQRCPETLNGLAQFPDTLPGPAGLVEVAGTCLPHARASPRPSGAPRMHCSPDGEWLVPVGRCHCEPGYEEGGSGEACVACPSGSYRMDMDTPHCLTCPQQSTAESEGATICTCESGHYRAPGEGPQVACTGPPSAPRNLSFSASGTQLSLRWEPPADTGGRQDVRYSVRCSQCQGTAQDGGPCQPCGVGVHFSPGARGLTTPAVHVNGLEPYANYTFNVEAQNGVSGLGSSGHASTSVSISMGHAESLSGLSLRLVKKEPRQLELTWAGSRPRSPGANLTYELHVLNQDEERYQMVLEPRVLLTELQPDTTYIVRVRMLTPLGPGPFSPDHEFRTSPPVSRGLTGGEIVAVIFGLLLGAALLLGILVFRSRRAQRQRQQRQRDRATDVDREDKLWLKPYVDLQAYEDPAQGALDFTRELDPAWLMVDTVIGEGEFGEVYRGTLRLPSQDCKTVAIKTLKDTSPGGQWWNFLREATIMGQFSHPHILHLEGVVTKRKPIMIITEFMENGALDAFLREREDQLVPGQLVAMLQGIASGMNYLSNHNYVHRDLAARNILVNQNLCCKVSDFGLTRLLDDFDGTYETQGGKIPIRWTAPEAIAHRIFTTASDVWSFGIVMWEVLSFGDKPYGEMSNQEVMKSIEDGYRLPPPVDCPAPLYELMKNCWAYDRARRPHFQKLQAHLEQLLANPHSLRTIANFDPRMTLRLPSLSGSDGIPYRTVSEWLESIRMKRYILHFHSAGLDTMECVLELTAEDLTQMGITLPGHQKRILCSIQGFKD
# [13] = molecular target: T6, Ephrin type-A receptor 1 (Homo sapiens); conditions: at 10 µM
# [14] = molecular target: Ephrin type-A receptor 2 (Homo sapiens) (UniProt P29317); conditions: at 1 µM
# Chain of Ephrin type-A receptor 2 (Homo sapiens) (P29317 whole entry): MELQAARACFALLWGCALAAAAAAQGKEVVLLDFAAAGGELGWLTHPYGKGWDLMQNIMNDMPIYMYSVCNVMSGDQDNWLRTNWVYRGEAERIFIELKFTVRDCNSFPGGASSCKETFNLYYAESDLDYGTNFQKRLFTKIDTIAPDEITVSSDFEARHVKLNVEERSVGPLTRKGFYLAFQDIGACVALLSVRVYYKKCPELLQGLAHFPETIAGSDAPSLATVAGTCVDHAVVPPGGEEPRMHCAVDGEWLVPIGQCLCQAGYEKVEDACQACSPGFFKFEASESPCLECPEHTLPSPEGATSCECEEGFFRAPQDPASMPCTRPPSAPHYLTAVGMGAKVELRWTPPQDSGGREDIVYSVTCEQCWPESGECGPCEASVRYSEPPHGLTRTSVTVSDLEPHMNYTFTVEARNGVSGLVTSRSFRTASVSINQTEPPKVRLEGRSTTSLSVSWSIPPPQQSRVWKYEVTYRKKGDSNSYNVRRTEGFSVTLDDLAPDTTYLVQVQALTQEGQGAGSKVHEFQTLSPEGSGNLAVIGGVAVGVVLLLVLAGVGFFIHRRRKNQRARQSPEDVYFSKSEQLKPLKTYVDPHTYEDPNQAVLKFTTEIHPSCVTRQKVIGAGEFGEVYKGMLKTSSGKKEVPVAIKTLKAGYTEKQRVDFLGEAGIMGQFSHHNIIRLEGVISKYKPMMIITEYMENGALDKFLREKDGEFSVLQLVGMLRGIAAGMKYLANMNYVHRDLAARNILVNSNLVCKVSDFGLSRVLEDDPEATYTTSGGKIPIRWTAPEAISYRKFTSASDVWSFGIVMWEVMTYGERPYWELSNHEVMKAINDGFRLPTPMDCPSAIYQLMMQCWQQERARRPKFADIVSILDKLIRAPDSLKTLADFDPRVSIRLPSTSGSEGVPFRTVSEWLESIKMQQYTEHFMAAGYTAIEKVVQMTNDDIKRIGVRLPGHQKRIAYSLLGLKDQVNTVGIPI
# [15] = molecular target: Ephrin type-A receptor 2 (Homo sapiens) (UniProt P29317); conditions: at 10 µM
# [16] = molecular target: T7, Ephrin type-A receptor 3 (Homo sapiens) (UniProt P29320); conditions: at 1 µM
# T7 sequence (whole entry): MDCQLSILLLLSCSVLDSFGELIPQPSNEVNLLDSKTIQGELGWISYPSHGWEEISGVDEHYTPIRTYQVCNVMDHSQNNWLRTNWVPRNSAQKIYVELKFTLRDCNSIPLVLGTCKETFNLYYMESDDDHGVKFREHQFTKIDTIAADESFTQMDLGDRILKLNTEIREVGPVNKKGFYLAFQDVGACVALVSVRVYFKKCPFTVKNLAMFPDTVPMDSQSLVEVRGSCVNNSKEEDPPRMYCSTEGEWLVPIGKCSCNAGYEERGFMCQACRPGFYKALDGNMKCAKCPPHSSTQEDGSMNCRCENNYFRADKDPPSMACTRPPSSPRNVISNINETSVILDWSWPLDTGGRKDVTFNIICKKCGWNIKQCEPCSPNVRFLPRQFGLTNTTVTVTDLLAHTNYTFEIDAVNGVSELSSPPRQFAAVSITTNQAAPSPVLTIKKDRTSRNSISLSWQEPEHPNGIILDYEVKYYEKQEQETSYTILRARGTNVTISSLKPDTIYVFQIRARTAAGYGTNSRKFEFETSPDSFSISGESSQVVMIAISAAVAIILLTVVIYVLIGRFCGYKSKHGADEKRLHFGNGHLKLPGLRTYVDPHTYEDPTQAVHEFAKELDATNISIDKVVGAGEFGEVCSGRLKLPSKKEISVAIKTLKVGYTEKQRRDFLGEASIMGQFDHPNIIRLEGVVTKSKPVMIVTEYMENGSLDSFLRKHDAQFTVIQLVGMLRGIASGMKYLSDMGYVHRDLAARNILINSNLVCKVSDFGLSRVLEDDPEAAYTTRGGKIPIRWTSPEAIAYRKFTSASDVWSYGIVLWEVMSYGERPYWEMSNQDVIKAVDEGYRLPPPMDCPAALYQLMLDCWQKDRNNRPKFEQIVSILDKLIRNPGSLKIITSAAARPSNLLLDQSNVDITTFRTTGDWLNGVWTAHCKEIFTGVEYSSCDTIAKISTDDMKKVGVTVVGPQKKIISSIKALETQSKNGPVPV
# [17] = molecular target: T3, Myotonin-protein kinase (Homo sapiens); conditions: at 1 µM
# [18] = molecular target: T4, Serine/threonine-protein kinase 17A (Homo sapiens); conditions: at 10 µM
# [19] = molecular target: Epidermal growth factor receptor (Homo sapiens) (UniProt P00533); conditions: at 1 µM
# Chain of Epidermal growth factor receptor (Homo sapiens) (P00533 whole entry): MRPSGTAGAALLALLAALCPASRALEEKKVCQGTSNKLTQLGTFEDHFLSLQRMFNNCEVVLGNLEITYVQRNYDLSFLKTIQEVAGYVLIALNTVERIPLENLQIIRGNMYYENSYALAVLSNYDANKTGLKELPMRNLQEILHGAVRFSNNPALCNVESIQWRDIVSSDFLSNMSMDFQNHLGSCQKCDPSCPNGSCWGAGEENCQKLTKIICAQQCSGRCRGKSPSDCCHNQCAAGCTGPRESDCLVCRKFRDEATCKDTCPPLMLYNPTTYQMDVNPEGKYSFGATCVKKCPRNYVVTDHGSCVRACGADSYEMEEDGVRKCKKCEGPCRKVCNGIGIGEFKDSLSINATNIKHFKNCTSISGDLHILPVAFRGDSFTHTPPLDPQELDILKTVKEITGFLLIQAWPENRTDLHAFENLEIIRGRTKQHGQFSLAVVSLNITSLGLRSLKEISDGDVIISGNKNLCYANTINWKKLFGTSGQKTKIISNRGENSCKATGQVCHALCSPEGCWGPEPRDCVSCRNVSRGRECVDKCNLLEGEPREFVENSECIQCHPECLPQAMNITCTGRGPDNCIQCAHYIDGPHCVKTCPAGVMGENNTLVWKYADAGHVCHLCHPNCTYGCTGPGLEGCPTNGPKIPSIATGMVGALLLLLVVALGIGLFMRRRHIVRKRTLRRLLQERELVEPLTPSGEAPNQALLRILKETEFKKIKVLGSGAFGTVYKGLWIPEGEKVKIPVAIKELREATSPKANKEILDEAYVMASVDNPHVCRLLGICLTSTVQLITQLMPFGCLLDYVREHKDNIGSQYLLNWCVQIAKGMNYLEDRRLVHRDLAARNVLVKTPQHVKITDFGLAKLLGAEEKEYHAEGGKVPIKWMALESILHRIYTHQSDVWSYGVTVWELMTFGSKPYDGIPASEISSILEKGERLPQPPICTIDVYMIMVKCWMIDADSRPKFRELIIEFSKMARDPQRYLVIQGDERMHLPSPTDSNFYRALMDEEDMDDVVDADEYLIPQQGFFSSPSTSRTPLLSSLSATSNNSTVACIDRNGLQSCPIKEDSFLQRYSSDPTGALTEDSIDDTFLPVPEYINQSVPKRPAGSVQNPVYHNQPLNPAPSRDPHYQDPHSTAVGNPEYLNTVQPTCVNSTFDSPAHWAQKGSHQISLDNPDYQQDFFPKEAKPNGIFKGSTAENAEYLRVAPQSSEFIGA
# [20] = molecular target: Epidermal growth factor receptor (Homo sapiens) (UniProt P00533); conditions: at 10 µM
# Chain of Death-associated protein kinase 2 (Homo sapiens) (Q9UIK4 whole entry, looked up): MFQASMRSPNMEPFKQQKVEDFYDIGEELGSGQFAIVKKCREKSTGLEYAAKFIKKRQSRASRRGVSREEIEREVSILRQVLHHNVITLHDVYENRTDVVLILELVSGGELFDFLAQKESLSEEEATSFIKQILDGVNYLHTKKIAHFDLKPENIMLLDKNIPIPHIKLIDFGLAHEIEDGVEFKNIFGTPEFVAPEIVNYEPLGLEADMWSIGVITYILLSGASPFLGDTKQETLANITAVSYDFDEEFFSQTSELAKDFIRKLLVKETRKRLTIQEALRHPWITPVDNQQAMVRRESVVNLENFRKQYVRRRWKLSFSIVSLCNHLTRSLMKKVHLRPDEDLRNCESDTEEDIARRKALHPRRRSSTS
# Chain of Death-associated protein kinase 1 (Homo sapiens) (P53355 whole entry, looked up): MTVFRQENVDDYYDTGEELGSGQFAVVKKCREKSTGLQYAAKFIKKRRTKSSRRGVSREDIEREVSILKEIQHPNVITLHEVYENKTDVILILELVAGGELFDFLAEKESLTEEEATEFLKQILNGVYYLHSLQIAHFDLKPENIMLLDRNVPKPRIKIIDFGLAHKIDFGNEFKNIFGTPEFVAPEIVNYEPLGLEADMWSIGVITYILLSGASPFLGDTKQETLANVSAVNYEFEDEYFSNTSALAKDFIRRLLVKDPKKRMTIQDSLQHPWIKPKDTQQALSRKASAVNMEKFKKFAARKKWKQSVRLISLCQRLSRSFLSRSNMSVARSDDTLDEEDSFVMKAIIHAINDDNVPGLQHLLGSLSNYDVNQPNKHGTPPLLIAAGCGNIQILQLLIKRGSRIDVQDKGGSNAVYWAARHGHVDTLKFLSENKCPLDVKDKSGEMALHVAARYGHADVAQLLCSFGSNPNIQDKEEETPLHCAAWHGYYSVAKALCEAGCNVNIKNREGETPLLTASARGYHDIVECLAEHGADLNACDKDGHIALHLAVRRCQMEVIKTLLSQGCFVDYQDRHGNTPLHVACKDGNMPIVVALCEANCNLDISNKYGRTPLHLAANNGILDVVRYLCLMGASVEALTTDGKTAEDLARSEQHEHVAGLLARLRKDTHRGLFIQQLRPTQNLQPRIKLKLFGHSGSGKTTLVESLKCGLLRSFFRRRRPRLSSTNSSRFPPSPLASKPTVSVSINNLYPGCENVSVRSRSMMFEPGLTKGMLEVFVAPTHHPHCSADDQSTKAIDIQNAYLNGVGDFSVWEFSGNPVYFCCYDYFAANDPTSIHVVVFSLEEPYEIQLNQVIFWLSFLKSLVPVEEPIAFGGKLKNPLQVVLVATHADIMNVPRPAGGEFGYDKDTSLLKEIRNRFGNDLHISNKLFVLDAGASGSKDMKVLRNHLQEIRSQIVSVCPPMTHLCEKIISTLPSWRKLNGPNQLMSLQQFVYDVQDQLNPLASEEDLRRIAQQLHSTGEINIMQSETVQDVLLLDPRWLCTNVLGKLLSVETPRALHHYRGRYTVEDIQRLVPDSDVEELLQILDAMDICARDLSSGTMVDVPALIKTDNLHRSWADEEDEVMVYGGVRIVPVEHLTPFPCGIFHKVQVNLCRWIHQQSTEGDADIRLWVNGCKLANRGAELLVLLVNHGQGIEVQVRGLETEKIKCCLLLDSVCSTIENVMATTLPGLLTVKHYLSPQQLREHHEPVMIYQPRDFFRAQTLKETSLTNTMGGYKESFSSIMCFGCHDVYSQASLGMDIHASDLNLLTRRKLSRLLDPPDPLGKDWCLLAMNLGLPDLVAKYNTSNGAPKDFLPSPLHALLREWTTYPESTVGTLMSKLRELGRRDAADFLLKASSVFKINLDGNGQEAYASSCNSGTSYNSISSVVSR
SMILES,residual activity [1],residual activity [2],residual activity [3],residual activity [4],residual activity [5],residual activity [6],residual activity [7],residual activity [8],residual activity [9],residual activity [10],residual activity [11],residual activity [12],residual activity [13],residual activity [14],residual activity [15],residual activity [16],residual activity [17],residual activity [18],residual activity [19],residual activity [20]
CC(C)c1nn(-c2c(Cl)cccc2Cl)c2nc(Cc3ccc(OCCO)cc3)[nH]c(=O)c12,91%,92%,97%,73%,74%,98%,94%,87%,96%,96%,106%,105%,73%,96%,103%,94%,–,–,–,–
CC(C)[C@H](CO)Nc1nc(Nc2cc(N)cc(Cl)c2)c2ncn(C(C)C)c2n1,80%,99%,97%,94%,95%,95%,88%,90%,–,94%,74%,95%,11%,88%,29%,93%,87%,–,–,–
O=C1NC(=O)C(c2cn(CCCO)c3ncccc23)=C1c1cnccn1,83%,65%,59%,95%,78%,93%,96%,82%,89%,–,–,–,–,–,–,97%,–,67%,–,–
Oc1cccc(-c2nc(N3CCOCC3)c3oc4ncccc4c3n2)c1,76%,93%,–,94%,65%,–,–,–,116%,94%,98%,91%,–,–,–,–,–,86%,119%,119%
O=C(NC(NC(=S)Nc1ccc(F)c([N+](=O)[O-])c1)C(Cl)(Cl)Cl)C(c1ccccc1)c1ccccc1 (stereo unspecified),71%,95%,78%,136%,86%,102%,90%,–,–,98%,100%,104%,92%,–,–,–,71%,–,–,–
O=C(CCCc1ccc(-c2ccccc2F)cc1)Nc1ccc(O)cc1,105%,102%,99%,133%,192%,99%,111%,97%,–,105%,91%,93%,86%,97%,–,99%,108%,–,–,–
